Many of the other results were omitted from the sample, so hits are more common in it than they were.
RORgamma inh: inhibitors of mouse ROR gamma transcriptional activity; P51450; Drosophila S2 Gal4-RORgamma UAS-luciferase reporter, 20 h; Potency, µM (highest dose often 53.6 µM), without a hit: at the top dose activity change, negative = inhibition, hits mostly inhibitors; 310,000 compounds, 5.4% hits; AID 2551; also: potency is read from the fitted curve at half-maximal effect; % is scaled to controls: 0 for no effect and ±100 for the full control effect; nearly all actives have a fitted effect of over 60% in size
Target sequence (P51450 whole entry, looked up, the tested form may be a part): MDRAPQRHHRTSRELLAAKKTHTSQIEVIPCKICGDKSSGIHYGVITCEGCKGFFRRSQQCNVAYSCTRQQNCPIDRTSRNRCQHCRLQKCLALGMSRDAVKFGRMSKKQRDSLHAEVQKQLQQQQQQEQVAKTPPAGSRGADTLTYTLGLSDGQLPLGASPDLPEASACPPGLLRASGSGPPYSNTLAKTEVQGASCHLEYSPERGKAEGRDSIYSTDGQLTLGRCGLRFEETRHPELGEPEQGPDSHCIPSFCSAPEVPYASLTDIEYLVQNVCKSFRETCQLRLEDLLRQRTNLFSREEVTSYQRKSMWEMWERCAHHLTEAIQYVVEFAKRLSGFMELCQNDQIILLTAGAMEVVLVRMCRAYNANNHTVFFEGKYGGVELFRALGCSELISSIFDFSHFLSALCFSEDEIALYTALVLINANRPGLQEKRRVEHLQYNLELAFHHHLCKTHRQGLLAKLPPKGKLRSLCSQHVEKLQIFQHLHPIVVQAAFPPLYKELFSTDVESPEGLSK
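Stable Schneider cell line, Gal4 DNA-binding domain fused to ROR gamma, UAS-luciferase. Cmpd 1 hr RT → CuSO4 700 uM final → 20 hr RT → luciferase reagent 10 min → luminescence.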
ERG Ets-DNA blk: ERG Ets/DNA interaction inhibition. P11308. fluorescence polarization, His-ERG Ets domain / labelled DNA. Potency, µM (highest dose often 76.9 µM), inactives show top-dose FP activity, negative = inhibition, hits mostly inhibitors. 370,000 compounds, 0.028% hits; active = well fitted inhibition curve with a large enough effect in the polarisation, with a control signal flat; inconclusive = small, poorly fitted or top-dose-only effect, or effect the other way, or a change in a side signal; inactive = no such curve, though single readings can be large or run the other way; the % refers to the polarisation;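 also: polarization taken with two DNA probes labelled with fluorescein and Texas red; potency is read from the fitted curve at half-maximal effect; % of control where 0% means no effect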
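His-tagged ERG Ets domain (1 uM in the protein solution; 300mM KCl, 50mM Tris-HCl, 1mM EDTA, 1mM DTT, pH 7.5) received compound, then a probe mix of 5 nM fluorescein-DNA and 100nM Texas-615-DNA. Fluorescence polarization was read for both dyes.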
VP16 counter: counter-screen for ROR gamma inhibitors: Gal4-VP16 reporter; Drosophila S2 Gal4-VP16 UAS-luciferase, luminescence, 20 h; Potency, µM (doses to about 53.6 µM), for the others: at the highest dose activity, negative = inhibition, usual class: inhibitors; 310,000 compounds, 3.5% hits;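 also: Gal4-VP16 expression switched on by copper sulfate through the metallothionein promoter; potency is read from the fitted curve at half-maximal effect; % is scaled to controls: 0 for no effect and ±100 for the full control effect; nearly all actives have a fitted effect of over 50% in size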
a7 integrin act: activators of alpha7 integrin expression for muscular dystrophy | Potency, µM (series often up to 38.3 µM), inactives show top-dose activation, most hits filed as activators | AID 624291 | 350,000 compounds, 0.064% hits | alpha7betagal myoblasts, beta-gal FDG fluorescence, 48 h;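 also: potency is read from the fitted curve at half-maximal effect; 100% = response of the positive control SU9516; nearly all actives have a fitted effect of over 60% in size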
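Alpha7betagal+/- myoblasts (passage 13) were plated 16-24 hr, then exposed to compounds (1:260 dilution of DMSO stock) for 48 hours at 37C. After MPER lysis, β-galactosidase reporter activity was read as FDG fluorescence (ex 480/em 540) after 30 minutes.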
Giardia kill: Giardia lamblia killing; activity change, % at 7.66 µM, hits read low; 340,000 compounds, 0.15% hits; Giardia lamblia trophozoite viability; in the data active = activity change below about -80%; inconclusive = between about -30% and that limit;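 also: parasites exposed to compound for two days anaerobically before the ATP read; % is scaled to controls: 0 for no effect and ±100 for the full control effect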
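Viability, read as ATP luminescence: trophozoites at 100 cells/well, compound added, 48 hrs anaerobic at 37 deg C, then 15-30 min room-temperature development before reading.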
An asterisk follows results filed as active; ? = inconclusive; . = no result given; ! = repeats disagree; [ ] = remark or other dose. Unless noted, calls follow the shape of the dose curve; as a rule, active = well fitted curve in the direction sought with a large enough effect; inconclusive = small, poorly fitted or top-dose-only effect, or another doubt; inactive = no such curve, though single readings can be large; an effect the other way counts as inactive or inconclusive.

SMILES | RORgamma inh | ERG Ets-DNA blk | VP16 counter | a7 integrin act | Giardia kill
O=C1NC(=S)NC(=O)C1=Cc1ccc(Br)s1 | 20µM* | 15.7% | 6.31µM* | -63.3% | -9.0
CCn1ccnc1CN1CCCC(C(=O)c2cc(C)c(OC)c(C)c2)C1 (configuration not stated) | 2.51µM* | -6.0% | 11.2µM* | 0.0% | 3.0
Cc1ccc(C[N+](C)(C)C)o1 | 1.2% | . | 4.1% | . | .
O=C(N/N=C/c1cc(Br)c(Br)s1)c1ccncc1 | 0.562µM* | 3.8% | 1µM* | -35.8% | 1.1
[N-]=[N+]=[N-] | 17.9% | . | 6.4% | . | .
c1ccc(OP(Oc2ccccc2)Oc2ccccc2)cc1 | 0.3% | . | 5.9% | . | .
Cc1ccc(-c2nc3ccccc3c(=O)n2-c2nccs2)cc1 | 5.62µM* | -4.0% | 11.2µM* | -14.4% | -4.0
CC1CC2CCC(O2)C(C)C(=O)OC(C)CC2CCC(O2)C(C)C(=O)OC(C)CC2CCC(O2)C(C)C(=O)OC(C)CC2CCC(O2)C(C)C(=O)O1 (configuration not stated) | 0.112µM* | . | 0.501µM* | . | .
CC(=O)O[C@@H]1C[C@@]2(C)C(c3ccoc3)C[C@H]3O[C@]32[C@]2(C)C(=O)C(O)=C3C(C)(C)C(=O)C=C[C@]3(C)C12 (some centres not stated) | ? | . | 12.6µM* | . | .
COP(=S)(OC)Oc1ccc([N+](=O)[O-])cc1 | 11.2µM*! | . | 10µM*! | . | .
CC1(C)C(=O)[C@@H]2OC2[C@@]2(C)C1CC(O)[C@]1(C)C2CC[C@@]2(C)C(c3ccoc3)OC(=O)C3OC312 (some centres not stated) | 1.7% | . | -15.2% | . | .
CC(=O)OC1C[C@@]2(C)C(c3ccoc3)C[C@H]3O[C@@]32[C@@]2(C)C(=O)C(O)=C3C(C)(C)C(=O)C=C[C@]3(C)C12 (some centres not stated) | 3.16µM* | . | 3.16µM* | . | .
CCCCC(=O)N/N=C/c1c(O)n(Cc2ccco2)c(=O)[nH]c1=O | ? | 1.0% | -27.9% | 14.4% | -20.4
CN1C2CCC1/C(=C/c1ccccn1)C(=O)/C2=C\c1ccccn1 | 2.82µM* | -8.8% | 2.51µM* | -36.4% | -14.9
CCC1(CC)C(=O)NC(=O)N(C)C1=O | 1.3% | . | -2.7% | . | .
N#CCc1ccccc1 | 4.4% | . | -3.7% | . | .
CON(C)C(=O)Nc1ccc(Br)c(Cl)c1 | 17.8% | . | -10.1% | . | .
ClC=CCl | 5.3% | . | -9.1% | . | .
COC(=O)[C@]12OC[C@]34C([C@@H](O)[C@@H]1O)[C@]1(C)CC(=O)C(O)=C(C)[C@@H]1C[C@H]3OC(=O)[C@H](O)[C@@H]24 (some centres not stated) | 0.562µM* | -10.4% | 0.224µM* | -22.6% | 0.5
O=C(N/N=C/c1c(O)n(Cc2ccco2)c(=O)[nH]c1=O)c1ccccc1O | 12.6µM* | 6.6% | 6.8% | 0.7% | 11.2
Cc1ccc(-n2c(/C=C/c3cc(Br)cs3)nc3ccccc3c2=O)cc1C | . | -1.8% | . | . | .
O=C(O)CCC(CP(=O)(O)O)C(=O)O (configuration not stated) | 19.8% | . | 7.5% | . | .
Oc1cccc[c]1[Hg][Cl] | 1.58µM* | . | 3.55µM* | . | .
CCn1ccnc1CN1CCCC(C(=O)c2cc(Cl)ccc2OC)C1 (configuration not stated) | 21.2% | 1.2% | -27.1% | -44.9% | -0.4
N#CC(C#N)=NNc1ccc(S(=O)(=O)N2CCCC2)cc1 | ? | -3.0% | ? | ? | -4.1
SMILES | RORgamma inh | ERG Ets-DNA blk | VP16 counter | a7 integrin act | Giardia kill
CCN(CC)C(=O)c1ccc(NC(=O)Nc2ccccc2F)cc1 | 11.2µM* | -5.2% | ? | -4.8% | ?
CC1CC(C)C(=O)[C@H](C(O)CC2CC(=O)NC(=O)C2)C1 (some centres not stated) | 0.316µM* | . | 2.3% | . | .
Cn1ncnc2c(=O)n(C)c(=O)nc1-2 | 0.0398µM* | -13.3% | 0.631µM* | 40.8% | -88.3*
CN1CC(CNC(=O)OCc2ccccc2)CC2c3cccc4c3c(cn4C)CC21 (configuration not stated) | 15.8µM* | . | ? | . | .
CC(C)NS(=O)(=O)c1ccc(OCC(=O)N2CCN(Cc3ccccc3)CC2)c(Cl)c1 | ? | -1.0% | 20µM* | 0.3% | -5.0
O=c1[nH]c(=O)n(CCC2=CCCCC2)c(O)c1/C=N/Nc1cccc2ccccc12 | -38.1% | 28.1% | ? | -45.6% | 14.3
Fc1ccc(C(OCCN2CCN(CCCc3ccccc3)CC2)c2ccc(F)cc2)cc1 | 28.2µM*! | . | 31.6µM*! | . | 11.1
CC[C@@H](CO)NC(=O)[C@H]1C=C2c3cccc4c3c(cn4C)C[C@H]2N(C)C1 | -3.6% | . | 3.7% | . | .
COc1ccc(OC)c(CCNCc2c(C(=O)O)c(C)n(Cc3ccc(F)cc3Cl)c2C)c1 | . | -3.2% | . | . | .
O=c1[nH]c(=S)[nH]c(O)c1N=Nc1ccc(-c2ccccc2)cc1[N+](=O)[O-] | ? | . | 17.8µM* | . | .
CC(C)Sc1nnc([C@@H](N)Cc2ccccc2)o1 | -57.3% | 0.3% | 11.2µM* | 7.5% | -9.4
Cc1ccc(C(=O)NC(=S)NNS(=O)(=O)c2ccc(C)cc2)cc1 | 5.62µM* | 0.2% | ? | -22.5% | 3.2
CCCCn1c(O)c(/C=N/NC(=O)c2ccncc2)c(=O)[nH]c1=O | -16.3% | 0.6% | -7.2% | -19.0% | 34.6
COc1cccc(-n2c(/C=C/c3cccc(C)c3)nc3ccccc3c2=O)c1 | . | 28.2µM* | . | . | .
C[C@H]1C[C@@H](C)C(=O)[C@@H]([C@H](O)CC2CC(=O)NC(=O)C2)C1 | 0.251µM*! | -1.0% | 2.82µM*! | -39.3% | ?
CCCc1cc2c(n1Cc1cccc(Cl)c1)C(C)C1CN(C(=O)c3ccccc3)C(C)(C(=O)OC)C21 (configuration not stated) | ? | . | 6.1% | . | .
O=C(CCl)c1ccc(Cl)cc1Cl | 8.91µM* | . | ? | . | .
N#CCBr | 6.4% | . | -3.1% | . | .
CCOP(=S)(OCC)SCn1c(=O)oc2cc(Cl)ccc21 | 38.4% | . | -19.5% | . | .
O=C(N/N=C/c1c(O)n(C2CCCCC2)c(=S)[nH]c1=O)c1ccccc1O | 3.98µM* | 2.7% | 3.16µM* | -26.6% | ?
CCC(=NCCO)c1c(O)n(C2CCCCC2)c(=O)[nH]c1=O | 9.1% | -1.1% | -1.1% | -11.4% | -2.2
CN(C)NC(=O)CCC(=O)O | -1.0% | . | -6.8% | . | .
CCOC(=O)N1CCN(C(=O)c2ccc3c(=O)n(CCC4=CCCCC4)c(=S)[nH]c3c2)CC1 | -26.3% | -1.0% | 14.1µM* | -30.8% | 9.0
CC(C)c1ccc2c(c1O)CCC1C3=C(CC[C@]21C)C(=O)OC3 (some centres not stated) | ? | . | -27.9% | . | .
CCCn1cc2c3c(cccc31)C1CC(C)CN(C)C1C2 (configuration not stated) | -30.8% | . | 4.3% | . | .
Clc1cccc(C(Cl)(Cl)Cl)n1 | 27.8% | . | -13.9% | . | .
CCCN(CCC)c1c([N+](=O)[O-])cc(S(N)(=O)=O)cc1[N+](=O)[O-] | -42.0% | . | ? | . | .
